Drawing on PubChem BioAssay (Tox21), this text covers outcome for 40 compounds.

Structures are written as SMILES. Activity calls are given as the source filed them. Calls follow the shape of the dose curve; as a rule, active = well fitted curve in the direction sought with a large enough effect in the repeat runs; inconclusive = weak or mixed curves; inactive = flat fitted curve, though single readings scatter.

This assay in a line: qHTS assay to test for compound auto fluorescence at 590 nm (red) in HEK293 cells (AID 720679). Conditions: red autofluorescence 540/590 nm; series mostly up to 91.3 µM. An excerpt: National Center for Advancing Translational Sciences [NCATS]
NIH Chemical Genomics Center [NCGC]
U.S. Environmental Protection Agency [EPA]
National Institutes of Environmental Health Sciences [NIEHS]
National Toxicology Program [NTP]
U.S. Food and Drug Administration [FDA]
Compound auto fluorescence often interferes with screening of the compound library against various biological targets and signaling pathways. Some of these compounds may have fluorophoric properties. Such properties may interfere with the assay outputs resulting in false positives and/or negatives. To decrease such complications and ensure the compound activities are relevant in terms of biological response, the Tox21 10K compound library was screened for auto fluorescence.
From the fluorophores used as reporter signals in our screening assays, the auto fluorescence equivalencies of compounds against three fluorophores have been evaluated: Triamterene, Fluorescein and Rose Bengal sodium for blue, green and red fluorescence, respectively. The fluorescence intensities were measured using Excitation/Emission wavelengths at 405/460nm, 485/535nm and 540/590nm for blue, green and red labels, respectively. This assay includes the red fluorescence data.
Tox21 Assay Protocol Summary:
2,000 HEK293 cells in 5 uL of culture medium containing 10% dialyzed FBS per well were dispensed into black wall/clear bottom 1536-well plates using a Multidrop Combi Dispenser (Thermo Scientific). The assay plates were incubated for 4-5 hr at 37C to allow cell attachment to the well bottom, followed by the transfer of 23 nL compound or DMSO vehicle by a pintool work station (Kalypsys, San Diego, CA). After the assay plates were incubated overnight at 37C and 5% CO2, fluorescence intensities in the assay plates were measured by an Envision (PerkinElmer, Shelton, CT) plate reader using three labels for measuring blue, green and red fluorescence at […] 460, 535 and 590nm respectively.
In the case of `O=C(O)c1ccccc1C(c1ccc(O)cc1)c1ccc(O)cc1`, the compound was called inactive.

Regarding `O=C(O)CCCC[C@@H]1SC[C@@H]2NC(=O)N[C@@H]21`, the outcome was inactive.

Turning to `O=C1CCC(N2C(=O)c3ccccc3C2=O)C(=O)N1` (stereo not given), the call was inactive.

Take `Fc1ccc(Br)cc1`: the call was inactive.

In the case of `O=C(O)[C@H](O)[C@@H](O)[C@H](O)[C@H](O)CO`, the result was inactive.

Take `CSCCC=O`: the compound was classed as inactive.

As to `CCCCCCCCCCCCc1ccccc1`, the compound was called inactive.

For `CCCCC(CC)COC(=O)C(C#N)=C(c1ccccc1)c1ccccc1` (stereo not given), the compound was called inactive.

On to `O=[N+]([O-])c1ccc(/C=C/c2ccc([N+](=O)[O-])cc2S(=O)(=O)O)c(S(=O)(=O)O)c1`, for which the result was inactive.

In the case of `COS(C)(=O)=O`, the result was inactive.

With `CC(=O)CC(=O)Nc1ccccc1`, the call was inactive.

For `CC(=O)Nc1cccc(O)c1`, the result was inactive.

Consider `O=c1[nH]nnc2ccccc12`, for which the compound was called inactive.

`CCCCCC/C(C=O)=C\c1ccccc1`: the result was inactive.

Consider `Nc1ccccc1[N+](=O)[O-]`, for which the outcome was inactive.

As for `C/C=C1/CC2C=CC1C2` (stereo not given), the call was inactive.

For `O=C(O)c1cc(=O)c2c(OCC(O)COc3cccc4oc(C(=O)O)cc(=O)c34)cccc2o1`, the call was inactive.

As for `CCCCC(CC)COC(=O)CS` (stereo not given), the outcome was inactive.

With `O=C(Oc1ccccc1)c1ccccc1`, the call was inactive.

With `c1c[nH]cn1`, the outcome was inactive.

For `O=S1(=O)CC=CC1`, the compound was called inactive.

For the compound `C=C(C)C(=O)OCCOCCOCCOC(=O)C(=C)C`, the compound was classed as inactive.

On to `c1ccc(OCCOc2ccccc2)cc1`, for which the result was inactive.

With `OCCOCCOCCO`, the result was inactive.

In the case of `CC(c1cc2ccccc2s1)N(O)C(N)=O` (stereo not given), the compound was classed as inactive.

Take `CCCCCCCC(=O)OC`: the call was inactive.

On to `O=P(OC(CCl)CCl)(OC(CCl)CCl)OC(CCl)CCl`, for which the compound was called inactive.

As to `Cc1cccnc1`, the compound was called inactive.

For `CCCCC(CC)COC(=O)CCCCC(=O)OCC(CC)CCCC` (stereo not given), the outcome was inactive.

For `CC(=O)OCC(=O)[C@@]12N=C(C)O[C@@H]1C[C@H]1[C@@H]3CCC4=CC(=O)C=C[C@]4(C)[C@H]3[C@@H](O)C[C@@]12C`, the outcome was inactive.

As to `CCCCCCCCCCCCOCCO`, the compound was called inactive.

Take `OCC(CO)(CBr)CBr`: the result was inactive.

As for `O=c1[nH]c(=O)n([C@H]2CCCO2)cc1F`, the result was inactive.

Regarding `C=CCOC(=O)c1ccccc1C(=O)OCC=C`, the compound was classed as inactive.

As to `C[Si](O[Si](C)(C)C)O[Si](C)(C)C`, the compound was called inactive.

Consider `CC[C@H](C)C(=O)O[C@H]1C[C@@H](C)C=C2C=C[C@H](C)[C@H](CC[C@@H]3C[C@@H](O)CC(=O)O3)[C@H]21`, for which the result was inactive.

For `CCc1ccc(CCOc2ccc(CC3SC(=O)NC3=O)cc2)nc1` (stereo not given), the outcome was inactive.

In the case of `ON=C1CCCCC1`, the result was inactive.

`O=C(O)c1ccc2c(c1)C(=O)OC2=O`: the compound was called inactive.

For `O=c1[nH]c(=O)n([C@H]2C[C@H](O)[C@@H](CO)O2)cc1Br`, the outcome was inactive.
